According to PubChem BioAssay (NCATS):
Results filed as inconclusive are left out. Active and inactive are the calls of the source. Calls follow the shape of the dose curve; as a rule, active = well fitted cell-killing curve with a large enough effect; inconclusive = small, poorly fitted or top-dose-only effect, or effect the other way; inactive = flat fitted curve, though single readings scatter. Where a SMILES comes first, the peptide text is derived from it. The star is where a group is joined. βNA = c1ccc2cc(N*)ccc2c1; Cbz = O=C(OCc1ccccc1)*

What was measured:
Experiment in all cases: Primary qHTS to identify gynecologic anti-cancer compounds using libraries of approved drugs and bioactive compounds (AID 1345084); also: nearly all actives have a fitted effect of over 55% in size
Conditions in all cases: Gynecologic cancer cell panel viability, ATPlite luminescence, 48 h; series mostly up to 57.5 µM
[1] = test system: OV90
Method in brief: (§1)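 Five-concentration response, 48 h; readout is ATP-driven luciferase luminescence.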

[2] = test system: PA-1
Method in brief: as §1

[3] = test system: SKOV3
Method in brief: as §1

[4] = test system: Tov-21-G
Method in brief: as §1

[5] = test system: Tov112D
Method in brief: as §1
% is scaled to controls: 0 for no effect and ±100 for the full control effect; potency is read from the fitted curve at half-maximal effect.

CC(C)CC(NC(=O)OCc1ccccc1)C(=O)NC(CC(C)C)C(=O)NC(CCC(=O)O)C(=O)Nc1ccc2ccccc2c1 (stereo not drawn) (Cbz-Leu-Leu-Glu-βNA; configuration not given here)
inactive: Potency [1] | Potency [2] | Potency [3] | Potency [4] | Potency [5]

C=C1[C@H]2CCC3[C@]4(C)CCC[C@@](C)(C(=O)O)C4CC[C@]3(C2)[C@H]1OC(C)=O (stereo not given in full)
inactive: Potency [1] | Potency [2] | Potency [3] | Potency [4] | Potency [5]

C=Cc1cc2oc(-c3ccc(O)c(F)c3)nc2cc1O
inactive: Potency [2] | Potency [3] | Potency [4] | Potency [5]
active: Potency [1] 25.1 µM

CC1=CC(=O)CC(C)(C)C1CO[C@@H]1O[C@H](CO)[C@@H](O)[C@H](O)[C@H]1O (stereo not given in full)
inactive: Potency [1] | Potency [2] | Potency [3] | Potency [4] | Potency [5]

CC1C(=O)OCC2=CC[N+]3([O-])CCC(OC(=O)C(C)(O)C1(C)O)C23 (stereo not given)
inactive: Potency [1] | Potency [2] | Potency [3] | Potency [4] | Potency [5]

CC(=O)O[C@@H]1[C@H](OC(C)=O)C[C@@]2(C)C(CC[C@@H](C)[C@]23Cc2c(O)cc4c(c2O3)CN([C@@H](CCC(=O)O)C(=O)O)C4=O)C1(C)C (stereo not given in full)
inactive: Potency [1] | Potency [2] | Potency [3] | Potency [4] | Potency [5]

COC(=O)[C@H](c1ccccc1Cl)N1CCC2SC(=O)C=C2C1 (stereo not given in full)
inactive: Potency [1] | Potency [2] | Potency [3] | Potency [4] | Potency [5]

COC(=O)Cn1nc(-c2cccc(OC)c2)c2ccccc21
inactive: Potency [1] | Potency [2] | Potency [3] | Potency [4] | Potency [5]

C[C@@H]1O[C@@H](O[C@H]2[C@@H]3C=CO[C@@H](O[C@@H]4O[C@H](CO)[C@@H](O)[C@H](O)[C@H]4O)[C@@H]3[C@@]3(CO)O[C@@H]23)[C@H](O)[C@H](O)[C@H]1OC(=O)/C=C/c1ccc(O)cc1
inactive: Potency [1] | Potency [2] | Potency [3] | Potency [4] | Potency [5]

CC[C@H](NC(=O)c1c(O)c(-c2ccccc2)nc2ccccc12)c1ccccc1
inactive: Potency [1] | Potency [2] | Potency [3] | Potency [4] | Potency [5]

COc1ccnc2[nH]cc(C(=O)C(=O)N3CCN(C(=O)c4ccccc4)CC3C)c12 (stereo not given)
inactive: Potency [1] | Potency [2] | Potency [3] | Potency [4] | Potency [5]

CNC(=O)c1ccc2c(c1)CCO[C@H]2CCN1CCN(c2ccc(C(N)=O)cc2)CC1
inactive: Potency [1] | Potency [2] | Potency [3] | Potency [4] | Potency [5]

CC1(CO)CCCC2(C)C1C(OC(=O)c1ccccc1)CC1C(=O)OCC12O (stereo not given)
inactive: Potency [1] | Potency [2] | Potency [3] | Potency [4] | Potency [5]

CC(C)=CC1C[C@](C)(O)[C@@H]2[C@H]3CCC4[C@@]5(C)CC[C@H](O[C@@H]6OC[C@H](O)[C@H](O[C@@H]7O[C@H](CO[C@@H]8O[C@H](CO)[C@@H](O)[C@H](O)[C@H]8O)[C@@H](O)[C@H](O)[C@H]7O)[C@H]6O[C@@H]6O[C@@H](C)[C@H](O)[C@@H](O)[C@H]6O)C(C)(C)[C@@H]5CC[C@@]4(C)[C@@]34CO[C@@]2(C4)O1 (stereo not given in full)
inactive: activity change, negative = cytotoxicity [1] 5% [at 11.6 µM] | activity change, negative = cytotoxicity [2] 0.967% [at 11.6 µM] | activity change, negative = cytotoxicity [3] 2.44% [at 11.6 µM] | activity change, negative = cytotoxicity [4] 9.39% [at 11.6 µM] | activity change, negative = cytotoxicity [5] 6.5% [at 11.6 µM]

CC1=C2CC(O)(C(C)(C)O)C(O[C@@H]3O[C@H](CO)[C@@H](O)[C@H](O)[C@H]3O)CC(C)C2CC1=O (stereo not given in full)
inactive: Potency [1] | Potency [2] | Potency [3] | Potency [4] | Potency [5]

C=C1CC[C@@H]2[C@](C)(CO)[C@H](O[C@@H]3O[C@H](CO)[C@@H](O)[C@H](O)[C@H]3O)CC[C@@]2(C)[C@@H]1C/C=C1/C(=O)OC[C@H]1O
inactive: Potency [1] | Potency [2] | Potency [3] | Potency [4] | Potency [5]

C[C@@H](c1ccccc1)N(C(N)=NC#N)c1cccc2ncccc12
inactive: Potency [1] | Potency [2] | Potency [3] | Potency [4] | Potency [5]

CC(=O)C1CCC(=O)N1Cc1ccccc1 (stereo not given)
inactive: Potency [1] | Potency [2] | Potency [3] | Potency [4] | Potency [5]

CCCC/C=C\CCCCCc1cc(=O)c2ccccc2n1C
inactive: Potency [1] | Potency [2] | Potency [3] | Potency [4] | Potency [5]

C/C=C(\C)C(=O)OC1C2(O)CC3=C4CC(=O)OC(c5ccoc5)C4(C)CCC3C(C)(C2=O)C(C(OC(C)=O)C(=O)OC)C1(C)C (stereo not given)
inactive: Potency [1] | Potency [2] | Potency [3] | Potency [4] | Potency [5]
